NPC1 promoter act – NPC1 promoter activation. 320,000 tested, 2.4% active. Huh7 NPC1 promoter luciferase reporter, 24 h. Potency, µM (titrated, usually from 9.22 µM), inactives show at the top dose activation, usual class: activators; further: % of control where 0% means no effect; nearly all actives have a fitted effect of over 60% in size
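In 1536-well qHTS, Huh7 cells harboring an NPC1 promoter–luciferase construct received compound for 24 h; activation was quantified by luminescence following luciferase reagent addition.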
Rab9 prom act – activators of Rab9 promoter. Huh7 Rab9 promoter-luciferase reporter, luminescence, 24 h. Potency, µM (series often up to 9.22 µM), inactives show at the highest dose activation, negative = inhibition, usual class: activators. 320,000 tested, 2.8% active. AID 485297; further: % of control where 0% means no effect; nearly all actives have a fitted effect of over 60% in size
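Luciferase signal after 10 min detection reagent at ambient indicates Rab9 promoter upregulation; stably transfected Huh7 cells were treated 24 h with compound in DMSO at 37 °C, 5% CO2.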
SMN2 splice enh – enhancers of SMN2 splice variant expression | HEK293 SMN2-luciferase splicing reporter, luminescence, 30-36 h | Potency, µM (titrated, usually from 46.1 µM), without a hit: at the top dose activity change, positive = activation, most hits filed as activators | 210,000 tested, 2.8% active | AID 1458; further: % of control where 0% means no effect; nearly all actives have a fitted effect of over 55% in size
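qHTS luciferase splicing reporter: luminescence rises when SMN2 exon 7 is included in transfected HEK293 cells. Compound exposure lasted 30-36 h at 37C, with 4.5 mM final sodium butyrate as control, followed by a ONE-Glo read.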
FLuc counter – inhibits or activates purified firefly luciferase, miR-21 counter-screen. Potency, µM (titrated, usually from 57.5 µM), inactives show at the highest dose activity change, negative = inhibition, actives largely listed as inhibitors. P08659. purified FLuc, Km substrates, luminescence inhibition. 360,000 tested, 6.9% active. AID 588342;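 further: plate controls were vehicle for no effect and reference inhibitor for full effect; nearly all actives have a fitted effect of over 55% in size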
Target sequence (P08659 whole entry, looked up): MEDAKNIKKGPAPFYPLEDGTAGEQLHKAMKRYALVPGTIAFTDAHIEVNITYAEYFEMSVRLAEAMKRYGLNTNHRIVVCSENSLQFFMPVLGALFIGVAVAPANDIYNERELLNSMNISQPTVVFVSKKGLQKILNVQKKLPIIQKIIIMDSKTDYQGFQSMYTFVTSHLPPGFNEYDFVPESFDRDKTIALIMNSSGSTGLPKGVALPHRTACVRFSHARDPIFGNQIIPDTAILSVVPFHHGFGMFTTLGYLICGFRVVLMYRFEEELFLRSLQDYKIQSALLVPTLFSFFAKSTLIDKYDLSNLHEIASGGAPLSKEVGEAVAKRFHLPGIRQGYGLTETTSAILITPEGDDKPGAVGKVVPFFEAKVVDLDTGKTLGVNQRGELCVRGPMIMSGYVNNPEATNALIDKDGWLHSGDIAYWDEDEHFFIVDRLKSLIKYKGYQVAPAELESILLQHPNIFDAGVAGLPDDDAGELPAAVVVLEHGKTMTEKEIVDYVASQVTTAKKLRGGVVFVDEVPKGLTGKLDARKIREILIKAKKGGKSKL
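Biochemical qHTS of compounds, final roughly 60 µM downward over six points, against 10 nM purified firefly luciferase using Km concentrations of substrates (10 uM D-luciferin, 10 uM ATP) in Tris acetate pH 7.5 buffer; luminescence output.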
ELG1 genotox – inducers of genotoxicity in HEK293T ELG1-luciferase cells | HEK293T ELG1-luciferase reporter, luminescence, 16 h | Potency, µM (top dose mostly 46 µM), without a hit: at the highest dose activity change, positive = activation, usual class: activators | 330,000 tested, 1.3% active | AID 504466; further: % of control where 0% means no effect; nearly all actives have a fitted effect of over 60% in size
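16 hr compound incubation (37 °C, 5% CO2) of HEK293T cells carrying luciferase-tagged ELG1; luciferase then measured by ONE-Glo luminescence after 30 min at RT.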
* hit, by the source's call; u = inconclusive; x = not tested or not shown; [ ] = another dose, or the depositor's remark. Most compounds without a hit are left out; they make up all but 7.5% or so of the library. The call rests on the fitted dose curve; in most records, active means well fitted curve in the direction sought with a large enough effect; inconclusive means small, poorly fitted or top-dose-only effect, or another doubt; inactive means no such curve, though single readings can be large; an effect the other way counts as inactive or inconclusive. Potency means the concentration at half of the fitted maximal effect.

SMILES	NPC1 promoter act	Rab9 prom act	SMN2 splice enh	FLuc counter	ELG1 genotox
COC(=O)c1ccc(OC(=O)c2ccccn2)cc1	1%	-6%	28%	11µM*	-5%
CCCn1c(=O)n(-c2ccccc2)c(=O)c2sc3ccccc3c21	x	x	-18%	-2%	x
CC(C)(C)c1cc(NC(=O)C2CCCO2)no1 (stereo unspecified)	u	27%	u	15µM*	u
COc1cccc(/C=N/NC(=O)C(=O)N2CCCC2)c1O	7%	11%	-48%	15µM*	u
CC(C)C[C@@H](CC(=O)N[C@H](CC(=O)N[C@@H]1CCNC[C@H]1C(=O)N[C@H](CC(=O)N[C@@H](CCC(=O)O)CC(=O)O)Cc1ccccc1)C(C)C)NC(=O)[C@@H]1CCCC[C@H]1N	x	x	8%	x	x
O=C(N/N=C/c1ccsc1)c1cc2ccccc2o1	1%	25%	x	u	9%
O=C(Nc1ccc(N2CCCCCC2)cc1)c1ccc[nH]1	1.1µM*	0.4µM*	x	x	u
CN1CCN(c2ccc(NC(=S)NC(=O)/C=C/c3ccco3)cc2)CC1	u	u	x	24µM*	u
Oc1ccc(Cl)cc1C=Nc1ccc(Br)cc1	-4%	-1%	x	u	4%
COc1ccc(/C=N/NC(=O)c2cccc(COCC(F)(F)C(F)F)c2)cc1	-1%	3%	11%	5.4µM*	0%
O=C(NCc1cccnc1)[C@@H]1[C@@H](C(=O)O)[C@H]2CC[C@@H]1O2	x	x	-12%[9.22 µM]	x	x
CCCN1CCC(=O)N([C@H](CSc2ccc(C)cc2)CC(C)C)CC1	4µM*	u	x	11µM*	u
Clc1ccc(-c2cc(CN3CCCCC3)no2)cc1Cl	22%	23%	x	19µM*	10%
COC(=O)c1ccc2nc(-c3ccc(S(C)(=O)=O)cc3)cn2c1	u	u	4%	24µM*	9%
Cc1ncsc1C(=O)Nc1nc2c(s1)CCCC2	2.5µM*	1µM*	11µM*	7.6µM*	u
Cc1ccc(N(C(=O)CNC(=O)c2ccco2)C(C(=O)NC2CCCCC2)c2ccncc2)c(C)c1 (stereo unspecified)	3%	-10%	x	-1%	0%
O=C(COc1ccccc1)OCc1csc(Nc2ccccc2)n1	2%	0%	11%	u	-2%
CC(=O)c1cccc(NC(=O)NNC(=O)c2ccc(Cl)cc2Cl)c1	-5%	-6%	x	-6%	-10%
CCC(=O)Nc1ccc(S(=O)(=O)NCc2cccn2Cc2cccc(C)c2)cc1	x	x	x	-10%	x
CCc1cc2c(=O)n(-c3ccc(C)cc3)cnc2s1	4µM*	2.5µM*	3.2µM*	11µM*	u
CCN(CC(=O)NCc1cccs1)C(=O)Cc1ccc(Cl)c(Cl)c1	x	x	x	x	-1%
CN1\C(=C/C=C/C=C/C=[N+](C)C)C(C)(C)c2ccccc21	-16%	-8%	-26%	8.5µM*	-2%
COc1ccc(OCCSc2nc(N)cc(N)n2)cc1	4µM*	4µM*	-7%	21µM*	0.73µM*
COc1cc(/C=N/NC(=O)Nc2cccc3nsnc23)cc(OC)c1OC	1%	7%	0%	-17%	0%
CCOC(=O)Nc1cccc(C(=O)O)c1	u	u	13µM*	-19%	7%
SMILES	NPC1 promoter act	Rab9 prom act	SMN2 splice enh	FLuc counter	ELG1 genotox
Cc1ccsc1/C=N/N1CCOCC1	7%	7%	11%	-2%	8%
C/C(=N/NS(=O)(=O)c1ccc(C)cc1)P(=O)(O)O	x	x	-4%[9.22 µM]	x	x
N/C(=N\OC(=O)c1ccc2ccccc2c1)c1ccccn1	u	u	u	0.15µM*	0.58µM*
COc1ccc(N=NC2=C(O)CC(C)(C)CC2=O)c(OC)c1	7%	14%	7%	u	7%
NS(=O)(=O)c1cccc(NC(=O)Nc2ccc(Cl)cc2)c1	30%	18%	x	7.6µM*	6%
CS(=O)(=O)N1CCC2(CC1)CN(c1ccccc1)C2	x	x	-12%	x	x
CC(C)(C)c1ccc(C(=O)Nc2cccc([N+](=O)[O-])c2)cc1	2.5µM*	2.2µM*	11µM*	1.7µM*	u
O=C(NCCc1ccccc1)c1ccc(Cn2c(SCc3cccc(F)c3)nc3cccnc32)cc1	5%	-2%	x	-10%	x
CCOc1cc(/C=N/NC(=O)c2ccc(O)cc2)ccc1Oc1nc(Cl)ncc1F	-1%	1%	3%	-17%	-12%
O=C(Cc1cccs1)N1CCN(S(=O)(=O)c2cc(Cl)ccc2Cl)CC1	2%	-3%	x	3%	0%
N=c1oc2ccc3ccccc3c2cc1-c1nc(-c2ccccc2)cs1	20%	8%	-18%	-15%	0%
Cc1ccc(S(=O)(=O)Oc2ccccc2/C=N/Nc2ccc(C(=O)O)cc2)cc1	0%	16%	x	19µM*	0%
Cc1ccc(-n2cc3c(c2-c2ccccc2Br)c(=O)n(C)c(=O)n3C)cc1N	x	x	10%	4%	x
CCCOc1ccc(NC(=O)c2cc3cc(C)ccc3[nH]2)cc1	1.8µM*	u	x	-9%	10%
O=C(O)c1ccc(-c2nnc(-c3ccccc3)o2)cc1	0.32µM*	u	x	5.4µM*	u
COc1cc(/C=N\NC(=O)c2ccc(Cn3nc([N+](=O)[O-])c(Cl)c3C)o2)ccc1O	-3%	-2%	u	u	12%
CC(=O)Nc1ccc2nc(NC(=O)c3cccnc3)sc2c1	u	u	x	12µM*	11%
CCOC(=O)c1cnc2c(-c3ccccc3)cnn2c1N	0.63µM*	0.5µM*	10µM*	0.6µM*	u
Cc1cccc(/C(N)=N/OC(=O)c2cccs2)c1	1.1µM*	1.3µM*	u	0.76µM*	u
Cn1c(NCc2c(O)ccc3ccccc23)nc2ccccc21	-1%	-9%	9%	u	-1%
Cc1ccc(/C=C/C(=O)c2ccccc2O)cc1	18%	20%	x	1.2µM*	u
COc1cc2c(C(=O)N3CCN(c4ccccc4F)CC3)cn(C)c(=O)c2cc1OC	2%	-1%	-46%	-1%	-20%
Cc1cccc(NC(=O)CSc2nnc(NC(=O)C3CCC3)s2)c1	1%	1%	x	-4%	-2%
CCOC(=O)Cc1csc(NC(=O)COc2ccc(C)cc2)n1	-1%	-1%	x	13µM*	0%
C#CC(C)(CC)NC(=O)Cn1nnc(-c2ccc(OCc3ccccc3Cl)cc2)n1 (stereo unspecified)	x	x	-19%	-18%	x
Cc1c(N=Cc2ccc(Cl)o2)c(=O)n(-c2ccccc2)n1C	1%	2%	7%	-4%	1%
